For one assay, the target named is FNBP1L. Briefly: pooled miR-30 sensor sort-seq; sequence = guide strand. The following applies: shRNA.
In the case of TGACTTTTGACAATAGTCCTTT, the sensor-assay potency score (higher = more potent) was -0.217.
Sequence TTCATCATCAAACTCATTGTGG displayed a sensor-assay potency score (higher = more potent) of 0.113.
TTGTAGTTGCTTGTAAATCTGA: the sensor-assay potency score (higher = more potent) was -0.235.
TAAGCTGTCGAACTGATCCCAC displayed a sensor-assay potency score (higher = more potent) of 0.0926.
For the sequence TTGTCTAAGCTGTCGAACTGAT, the sensor-assay potency score (higher = more potent) is -0.84.
The sequence TATGATTCAAATAACACTGGGA showed a sensor-assay potency score (higher = more potent) of 0.483.
The sequence TAACTTTGCGTTCTGAGTCAGC gave a sensor-assay potency score (higher = more potent) of -0.716.
TTCTGCTACAACTTCTCGCTGT gave a sensor-assay potency score (higher = more potent) of 0.673.
TAATTCACCATACACTCTGTGC: the sensor-assay potency score (higher = more potent) is -0.622.
As to TTTCTCTAGAGTTACATCTATG, the sensor-assay potency score (higher = more potent) was -0.933.

A further assay concerns the target FNBP1. The description is as above. The following applies: shRNA.
Sequence ATCTCTTTGATCCATCTCCTTC registered a sensor-assay potency score (higher = more potent) of -0.792.
On to TAGAATTAGTGCAACACACATA, for which the sensor-assay potency score (higher = more potent) was -0.218.
In the case of TAACTCATCGACTTTCTGCTGC, the sensor-assay potency score (higher = more potent) was 0.71.
TTTACTAGATTCAAGCTGCTTC: the sensor-assay potency score (higher = more potent) was 0.524.
For the sequence TTTGGTGACGTATTTGAGCTTG, the sensor-assay potency score (higher = more potent) was found to be 0.00299.
On the same count and under the same terms, for TTTATAAGCTTCTATTACCAGC the value was -0.679; for TATACTTGTATTCTTCTTCCTC, 0.713.
TTTCTGGGTCTCTACTCGCAGT had a sensor-assay potency score (higher = more potent) of -1.12.
In turn, TAAGCTTCTATTACCAGCTGTG gave a sensor-assay potency score (higher = more potent) of 0.175.
Same read-out and setting: for TTTATTTAACTCATCGACTTTC the value was -0.243.

For another assay, the target named is FNDC5. The assay is described as above. The following applies: shRNA.
Sequence TTTTTCCTTGTTGTTATTGGGT had a sensor-assay potency score (higher = more potent) of -0.666.
TTATTGGGTTCATTGTCCTTGA had a sensor-assay potency score (higher = more potent) of -0.801.
TAGCCAGAGCTGCTCTTCCTGT returned a sensor-assay potency score (higher = more potent) of -1.11.
Regarding TTGTAGTGCAGCCTCCTTCATC, the sensor-assay potency score (higher = more potent) was -0.884.
With TTCCTAAATAAATTGGACCAGT, the sensor-assay potency score (higher = more potent) was -0.788.
TTTTCCTTGTTGTTATTGGGTT had a sensor-assay potency score (higher = more potent) of -0.634.
The sequence TTGAAGAGCACAGGCTCGCTGG registered a sensor-assay potency score (higher = more potent) of -0.67.
In the case of TTGGTCTGAAAGACACAGCTTG, the sensor-assay potency score (higher = more potent) is -0.175.
TACCTCATCTTTGTTCTTGGAG returned a sensor-assay potency score (higher = more potent) of 0.567.
Consider TTGTCCAAGCTAGCATTTCTGA, for which the sensor-assay potency score (higher = more potent) is -1.26.
Take TTGATGATGTCATACTGGCGGC: the sensor-assay potency score (higher = more potent) is -0.843.
As to TTGAGAGCTCTTGTAGACCGGA, the sensor-assay potency score (higher = more potent) came to 0.301.

The target in the next assay is FNTB. Described as above. The following applies: shRNA.
TTTTCTTCTACTTTTGCCTGTT displayed a sensor-assay potency score (higher = more potent) of 0.0828.
In turn, TTGTAAGAACTGAAGACCTCTT gave a sensor-assay potency score (higher = more potent) of 0.275.
As to AAGGTGTGGATACTGACCGGGT, the sensor-assay potency score (higher = more potent) is -0.0926.
In the case of ATCTGTAGCCACTATCTGGGGG, the sensor-assay potency score (higher = more potent) is -0.8.
In turn, TACTGAAGAAGCTTCTCTCTGT yielded a sensor-assay potency score (higher = more potent) of 0.515.
Take TATAAACCTTGTCTGACTGGGG: the sensor-assay potency score (higher = more potent) turned out to be 0.554.
TCCACCAGCTTGTTGCAGCGGC registered a sensor-assay potency score (higher = more potent) of -1.13.
In turn, TTTCAGATAATGGAAGTGCTTC came in with a sensor-assay potency score (higher = more potent) of -0.367.

For the origin of these results see the OligoGym collection.
Further: reference of the scale not given here.
